# ChEMBL document CHEMBL3988442, “University of Dundee, Small-Polar-MMV Screening Library” (2021)
# For some assays here: Entries with a potency or affinity are not part of this list.
# Tests used:
# Design in all cases: scale not given: direction of the effect not stated beside the values
# [1] = target: Protein translocase subunit SecA (Escherichia coli (strain K12)) (UniProt P10408); test: Assay to Identify E. coli SecA ATPase Inhibitors; format: functional; settings: 30 µM
# [2] = target: T1, Ubiquitin-activating enzyme e1, putative (Leishmania donovani (strain BPK282A1)) (UniProt E9BSI1); test: Leishmania donovani Ubiquitin Activating Enzyme (LdE1); format: functional; settings: 30 µM
# T1 sequence (whole entry): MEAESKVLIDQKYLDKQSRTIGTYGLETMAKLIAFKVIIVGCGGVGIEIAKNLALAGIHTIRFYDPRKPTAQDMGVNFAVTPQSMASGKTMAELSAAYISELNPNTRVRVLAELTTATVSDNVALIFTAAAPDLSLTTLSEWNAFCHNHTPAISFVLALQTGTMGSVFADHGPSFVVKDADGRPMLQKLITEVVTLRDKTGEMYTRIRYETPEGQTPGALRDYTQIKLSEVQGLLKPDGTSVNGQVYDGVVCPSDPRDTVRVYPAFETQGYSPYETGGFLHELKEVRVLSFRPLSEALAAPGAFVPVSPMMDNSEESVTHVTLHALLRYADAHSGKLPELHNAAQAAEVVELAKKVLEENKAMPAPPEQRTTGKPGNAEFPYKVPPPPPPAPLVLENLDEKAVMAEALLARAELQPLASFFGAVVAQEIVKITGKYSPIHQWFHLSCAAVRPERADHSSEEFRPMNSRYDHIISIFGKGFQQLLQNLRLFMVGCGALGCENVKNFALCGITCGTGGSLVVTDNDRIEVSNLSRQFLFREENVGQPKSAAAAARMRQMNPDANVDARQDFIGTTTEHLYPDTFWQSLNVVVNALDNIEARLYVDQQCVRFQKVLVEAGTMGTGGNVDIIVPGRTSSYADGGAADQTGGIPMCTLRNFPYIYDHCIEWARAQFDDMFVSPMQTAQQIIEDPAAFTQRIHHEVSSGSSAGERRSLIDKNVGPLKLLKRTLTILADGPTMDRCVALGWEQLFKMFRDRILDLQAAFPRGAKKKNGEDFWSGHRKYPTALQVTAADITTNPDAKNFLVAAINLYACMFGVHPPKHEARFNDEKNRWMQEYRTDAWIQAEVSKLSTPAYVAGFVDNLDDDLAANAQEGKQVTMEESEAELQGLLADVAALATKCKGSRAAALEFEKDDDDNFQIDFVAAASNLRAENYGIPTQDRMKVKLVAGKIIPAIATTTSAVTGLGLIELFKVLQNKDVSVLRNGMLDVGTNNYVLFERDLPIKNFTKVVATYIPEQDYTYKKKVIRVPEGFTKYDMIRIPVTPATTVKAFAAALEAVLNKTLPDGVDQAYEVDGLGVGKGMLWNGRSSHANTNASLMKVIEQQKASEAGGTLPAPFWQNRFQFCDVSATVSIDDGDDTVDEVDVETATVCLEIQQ
# [3] = target: AMP-activated protein kinase, AMPK (Homo sapiens) (UniProt P54646+O43741+P54619+Q9UGJ0+Q9Y478+Q13131+Q9UGI9); test: AMP-dependent Kinase enzyme assay. An in vitro enzyme assay that detects ADP turnover that is directly proportional to AMPK activity. This uses naive AMPK that is activated during the assay with MK-8722; format: functional; settings: 30 µM
# [4] = target: Sialic acid-binding Ig-like lectin 9 (Homo sapiens) (UniProt Q9Y336); test: Hs-Siglec9 ALPHAscreen SOP 20170721; settings: 10 µM
# [5] = system: Trypanosoma cruzi; test: Trypanosoma cruzi phosphomannomutase and mannose-1-phosphate guanylyltransferase assay; format: functional; settings: 10 µM
# [6] = target: T2, Arginase-2, mitochondrial (Homo sapiens) (UniProt P78540); test: in vitro enzyme assay to detect the production of urea directly proportional to the activity of Arginase II; format: functional; settings: 33.3 µM; also: in the data most compounds retested in dose-response had high values
# T2 sequence (whole entry): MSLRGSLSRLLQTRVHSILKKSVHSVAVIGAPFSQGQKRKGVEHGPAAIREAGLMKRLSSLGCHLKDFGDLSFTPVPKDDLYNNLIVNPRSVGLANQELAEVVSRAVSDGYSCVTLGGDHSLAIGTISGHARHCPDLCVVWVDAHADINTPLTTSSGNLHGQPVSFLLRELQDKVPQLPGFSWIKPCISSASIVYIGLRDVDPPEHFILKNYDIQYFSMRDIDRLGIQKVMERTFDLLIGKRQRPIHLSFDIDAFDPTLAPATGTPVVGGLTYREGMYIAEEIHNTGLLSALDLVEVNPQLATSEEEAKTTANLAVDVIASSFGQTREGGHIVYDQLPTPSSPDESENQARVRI
# [7] = target: T3, Proteasome subunit beta (Trypanosoma cruzi) (UniProt O96673); test: Trypanosoma cruzi proteasome chymotrypsin-like activity (TcProtChymo) assay.; also: in the data most compounds retested in dose-response had high values; format: functional; settings: 9.37 µM
# T3 sequence (whole entry): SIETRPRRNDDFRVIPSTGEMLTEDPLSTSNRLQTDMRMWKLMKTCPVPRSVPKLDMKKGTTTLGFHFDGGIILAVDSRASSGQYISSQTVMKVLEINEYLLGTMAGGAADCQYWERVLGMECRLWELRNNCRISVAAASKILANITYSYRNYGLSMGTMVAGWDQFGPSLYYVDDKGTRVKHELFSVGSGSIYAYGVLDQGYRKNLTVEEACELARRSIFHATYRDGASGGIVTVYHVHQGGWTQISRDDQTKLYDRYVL
# [8] = species: Homo sapiens; test: To identify inhibition of the IFN signalling (Jak-Stat) pathway via expression of an eGFP reporter gene under the control of an IFN-stimulated response element (ISRE) containing MxA promoter.; format: functional; settings: 30 µM
# [9] = target: T4, Tyrosyl-tRNA synthetase, putative (Trypanosoma cruzi (strain CL Brener)) (UniProt Q4DSP6); test: Trypanosoma cruzi tyrosyl tRNA synthetase (TcYRS) _High Tyrosine SOP; format: functional; settings: 30 µM; also: in the data most compounds retested in dose-response had high values
# T4 sequence (whole entry): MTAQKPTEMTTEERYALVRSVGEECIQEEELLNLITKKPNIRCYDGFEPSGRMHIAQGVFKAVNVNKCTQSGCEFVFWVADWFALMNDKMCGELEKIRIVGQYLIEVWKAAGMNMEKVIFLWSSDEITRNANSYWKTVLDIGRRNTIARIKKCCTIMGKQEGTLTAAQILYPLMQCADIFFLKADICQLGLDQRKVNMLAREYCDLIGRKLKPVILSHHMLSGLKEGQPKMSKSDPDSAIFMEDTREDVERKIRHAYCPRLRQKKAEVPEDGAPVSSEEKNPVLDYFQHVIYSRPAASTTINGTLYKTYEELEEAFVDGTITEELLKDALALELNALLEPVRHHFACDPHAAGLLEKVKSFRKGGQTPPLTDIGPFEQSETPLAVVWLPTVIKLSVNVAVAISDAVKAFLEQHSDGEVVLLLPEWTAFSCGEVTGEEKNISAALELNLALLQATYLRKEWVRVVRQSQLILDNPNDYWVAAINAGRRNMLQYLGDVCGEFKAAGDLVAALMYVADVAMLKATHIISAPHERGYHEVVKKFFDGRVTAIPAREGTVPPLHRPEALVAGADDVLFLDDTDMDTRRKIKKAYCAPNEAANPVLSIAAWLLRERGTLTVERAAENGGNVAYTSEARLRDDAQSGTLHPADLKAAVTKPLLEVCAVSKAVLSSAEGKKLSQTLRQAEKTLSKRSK
# [10] = target: T4, Tyrosyl-tRNA synthetase, putative (Trypanosoma cruzi (strain CL Brener)); test: Trypanosoma cruzi tyrosyl tRNA synthetase (TcYRS) SOP; format: functional; settings: 30 µM
# [11] = target: Chromo domain-containing protein 1 (Saccharomyces cerevisiae (strain ATCC 204508 / S288c) (Baker's yeast)) (UniProt P32657); test: ScCHD-1 Enzyme Inhibition Assay; format: functional; settings: 30 µM; also: in the data most compounds retested in dose-response had high values
# Chromo domain-containing protein 1 (Saccharomyces cerevisiae (strain ATCC 204508 / S288c) (Baker's yeast)), sequence (P32657 whole entry, the tested form may be a part): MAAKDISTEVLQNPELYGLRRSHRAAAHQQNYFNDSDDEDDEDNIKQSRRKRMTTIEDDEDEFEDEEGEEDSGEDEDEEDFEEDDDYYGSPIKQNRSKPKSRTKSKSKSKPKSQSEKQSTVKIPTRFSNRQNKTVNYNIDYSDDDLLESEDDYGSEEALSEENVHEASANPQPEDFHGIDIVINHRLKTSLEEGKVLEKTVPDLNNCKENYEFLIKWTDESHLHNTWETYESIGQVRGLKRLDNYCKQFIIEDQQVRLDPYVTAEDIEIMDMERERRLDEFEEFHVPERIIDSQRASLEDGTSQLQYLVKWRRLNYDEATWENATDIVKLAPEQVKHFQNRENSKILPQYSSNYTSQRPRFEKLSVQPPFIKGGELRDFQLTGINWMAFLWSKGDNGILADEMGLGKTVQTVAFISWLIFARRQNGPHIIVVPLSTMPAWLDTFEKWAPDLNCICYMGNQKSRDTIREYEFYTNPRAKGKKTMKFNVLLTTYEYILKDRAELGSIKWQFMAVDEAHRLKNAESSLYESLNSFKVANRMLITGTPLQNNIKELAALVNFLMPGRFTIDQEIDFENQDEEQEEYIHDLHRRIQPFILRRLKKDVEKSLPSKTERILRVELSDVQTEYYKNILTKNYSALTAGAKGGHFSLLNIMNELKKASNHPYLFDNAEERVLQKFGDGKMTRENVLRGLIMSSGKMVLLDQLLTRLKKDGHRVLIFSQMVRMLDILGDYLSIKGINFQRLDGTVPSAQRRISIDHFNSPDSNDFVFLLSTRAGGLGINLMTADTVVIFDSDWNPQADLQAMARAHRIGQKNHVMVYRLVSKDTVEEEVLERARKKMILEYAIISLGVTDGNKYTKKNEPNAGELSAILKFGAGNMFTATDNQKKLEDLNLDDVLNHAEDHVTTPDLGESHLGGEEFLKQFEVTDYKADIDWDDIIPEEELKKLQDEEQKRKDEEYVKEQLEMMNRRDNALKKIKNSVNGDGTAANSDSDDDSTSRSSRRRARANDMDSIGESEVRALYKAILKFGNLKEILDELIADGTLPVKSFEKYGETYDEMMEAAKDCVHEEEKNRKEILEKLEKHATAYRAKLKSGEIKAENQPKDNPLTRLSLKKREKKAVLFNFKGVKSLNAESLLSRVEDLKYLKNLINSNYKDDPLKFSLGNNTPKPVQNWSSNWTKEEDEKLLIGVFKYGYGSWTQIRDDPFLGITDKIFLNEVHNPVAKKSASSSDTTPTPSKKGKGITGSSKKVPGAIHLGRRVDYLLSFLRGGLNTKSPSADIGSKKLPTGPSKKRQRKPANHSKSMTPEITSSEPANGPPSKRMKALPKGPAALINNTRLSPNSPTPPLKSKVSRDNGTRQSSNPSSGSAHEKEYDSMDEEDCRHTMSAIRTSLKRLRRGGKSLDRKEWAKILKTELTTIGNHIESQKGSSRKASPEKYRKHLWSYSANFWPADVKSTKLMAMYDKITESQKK
# Sialic acid-binding Ig-like lectin 9 (Homo sapiens), sequence (Q9Y336 whole entry): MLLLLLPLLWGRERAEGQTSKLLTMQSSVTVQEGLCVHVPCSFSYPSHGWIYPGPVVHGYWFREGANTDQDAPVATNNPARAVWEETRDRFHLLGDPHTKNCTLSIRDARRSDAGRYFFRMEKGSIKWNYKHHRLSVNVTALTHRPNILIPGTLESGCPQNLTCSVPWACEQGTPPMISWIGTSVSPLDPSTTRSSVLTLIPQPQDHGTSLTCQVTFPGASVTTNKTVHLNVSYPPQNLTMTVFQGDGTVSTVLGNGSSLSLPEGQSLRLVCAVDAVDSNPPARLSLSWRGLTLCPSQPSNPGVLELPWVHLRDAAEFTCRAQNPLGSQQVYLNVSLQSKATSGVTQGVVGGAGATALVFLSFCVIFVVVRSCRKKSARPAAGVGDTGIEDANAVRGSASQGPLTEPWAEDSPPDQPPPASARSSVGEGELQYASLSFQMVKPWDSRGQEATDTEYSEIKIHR
# Protein translocase subunit SecA (Escherichia coli (strain K12)), sequence (P10408 whole entry): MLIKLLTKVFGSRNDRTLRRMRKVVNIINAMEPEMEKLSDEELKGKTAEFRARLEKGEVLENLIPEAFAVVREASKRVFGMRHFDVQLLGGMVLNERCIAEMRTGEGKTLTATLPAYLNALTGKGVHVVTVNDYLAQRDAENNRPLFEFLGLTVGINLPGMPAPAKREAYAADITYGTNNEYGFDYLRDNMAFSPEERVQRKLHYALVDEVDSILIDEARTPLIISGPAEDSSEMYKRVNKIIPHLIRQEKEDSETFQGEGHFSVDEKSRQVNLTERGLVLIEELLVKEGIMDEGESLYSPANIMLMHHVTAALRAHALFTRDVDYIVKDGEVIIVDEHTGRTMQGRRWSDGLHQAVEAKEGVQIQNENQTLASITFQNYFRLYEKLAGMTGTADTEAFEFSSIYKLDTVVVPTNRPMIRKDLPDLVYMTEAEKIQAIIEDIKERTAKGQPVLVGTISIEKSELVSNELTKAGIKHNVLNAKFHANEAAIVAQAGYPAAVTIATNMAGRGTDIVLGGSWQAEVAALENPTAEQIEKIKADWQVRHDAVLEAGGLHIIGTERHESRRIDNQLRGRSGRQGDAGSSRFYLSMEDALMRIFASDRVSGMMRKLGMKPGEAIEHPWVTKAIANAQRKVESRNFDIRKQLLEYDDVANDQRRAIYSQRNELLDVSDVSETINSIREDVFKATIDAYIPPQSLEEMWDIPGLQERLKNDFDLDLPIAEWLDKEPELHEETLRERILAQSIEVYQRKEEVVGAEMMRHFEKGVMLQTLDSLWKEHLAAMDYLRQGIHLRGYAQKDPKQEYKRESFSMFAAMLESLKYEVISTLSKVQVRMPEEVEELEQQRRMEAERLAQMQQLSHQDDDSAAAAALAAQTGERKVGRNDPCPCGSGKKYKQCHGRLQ
Compound,Percent Effect [1] [%],Percent Effect [2] [%],Percent Effect [3] [%],Percent Effect [4] [%],Percent Effect [5] [%],Percent Effect [6] [%],Percent Effect [7] [%],Percent Effect [8] [%],Percent Effect [9] [%],Percent Effect [10] [%],Percent Effect [11] [%]
CC(C)c1cc(NC(=O)CN2CCc3cncnc3C2)on1,-5.41,10.4,-22.4,3.99,1.31,-5.34,4.39,-5.17,16.5,21.9,-6.84
Cc1cccc(C)c1NC(=O)CCNC(=O)c1ccoc1,-3.75,18.2,5.22,-2.96,1.27,0.21,20.3,16,10.5,14.1,-8.58
CCS(=O)(=O)N1CCO[C@H]2[C@H](OCCCn3cccn3)CC[C@@H]21,-0.913,-2.67,-2.06,-3.13,3.48,-47.1,5.3,-0.821,-4.17,7.5,-1.55
CCc1cnc(C)nc1NCCN1CCCCCC1,-0.998,5.2,-1.3,10.8,-0.295,0,14.3,0.592,14,16.1,-4.71
Cc1cnn(CC2CCCCN2CC(=O)Nc2c(C)n[nH]c2C)c1 (configuration not stated),-3.93,6.33,8.13,0.215,-4.62,-5.81,6.86,16.1,1.04,10.1,-14.4
COc1ccc(N2CCC(C(=O)/N=c3/[nH]ccs3)CC2)nn1,-5.79,1.33,5.74,6.32,0.589,-13.9,11.3,44.8,5.29,12.8,-12.7
COc1ccc(Nc2nc3c(C)nn(C)c3c(=O)n2C)c(OC)c1,-1.13,15.6,-2.05,14.5,6.79,-12.4,10.3,0.301,8.6,18.5,-5.3
Cn1c(CNc2c(F)cccc2-n2cccn2)cc(=O)n(C)c1=O,-1.07,6.94,-4.86,3.69,1.46,20.8,6.14,5.47,5.26,10.3,-0.228
Cc1csc(N2CCN(CC(=O)Nc3c(C)n[nH]c3C)CC2C)n1 (configuration not stated),-1.64,21.6,-4.71,-7.72,-2.88,-3.51,15.4,5.89,3.96,13.4,-4.83
CC(NC(=O)N(C)Cc1ccncc1)c1nncn1C (configuration not stated),-3.28,20.8,3.42,21,2.43,22.5,13.2,-6.33,1.05,15.4,-7.53
CC(C)(C)C(=O)Cn1nc(-c2ccccc2F)ccc1=O,-3.18,6.67,5.01,9.44,0.393,-10,16.6,5.03,5.29,10.3,-6.12
COc1ccc(CNC(=O)C2(C#N)CCCC2)cc1,-1.97,12.5,-13.3,-2.27,3.6,-2.65,15.1,-14.7,4.21,7.69,95.5
O=C(O)CCc1cccc(C2CCCN2Cc2ccc(F)c(F)c2)n1 (configuration not stated),-3.79,4.05,1.3,8.61,1.78,1.62,1.09,0.308,6.45,14.3,-20.7
CC(C)c1n[nH]c(C(=O)Nc2ccnn2C(C)C)c1Br,-9.82,12.7,-6.58,19.3,8.4,-6.84,9.42,39.4,7.39,13.9,-9.92
Cc1cc(NC(=O)NCc2cccnc2OC(C)C)n(C)n1,-2.88,8.86,1.26,3.66,0.103,-1.07,19.4,4.52,3.12,12.7,-22.1
Cc1cccc(-c2noc(CN3CCCC(Cn4cncn4)C3)n2)c1 (configuration not stated),-6.12,20.2,-9.05,10.8,8.59,3.04,5.16,5.05,6.4,21.5,-4.86
NC(=O)c1ccc(CN2CCCC(N3CCCC3)C2)cc1 (configuration not stated),-3.01,18.9,-3.31,-0.296,2.54,5,23.8,-1.33,7.92,15.8,-6.1
N#Cc1ccc(S(=O)(=O)NC(=O)C2CC2)c(C(F)(F)F)c1,-6.08,21.6,-10.9,20.8,4.81,-6.41,6.49,7.08,6.4,23.5,-7.62
Cc1cccc(OCCC(=O)N(C)CCNS(C)(=O)=O)c1C,-2.9,5.26,8.08,6.9,-4.58,-2.37,7.96,3.29,2.13,13,-5.08
NC(=O)N1CCC2(CC1)CN(c1ccsc1)C(=O)CO2,-5.13,10.7,4.87,0.623,-7.68,-3.96,-2.38,11,-3.19,-1.28,-2.23
c1ccc(-c2ncc(CNC3CCc4ncnn4C3)cn2)cc1 (configuration not stated),-5,8.86,6.48,-1.35,-1.33,9.25,3.26,-3.68,7.29,10.1,-13.8
Cc1cc(C)n(C2CN(CC(=O)N(C)Cc3ccc(C)o3)C2)n1,-4.24,5.26,17.1,6.03,2.82,3.55,9.49,-0.498,34,28.6,-4.43
